KB-3-1 cytotox: KB-3-1 parental cell cytotoxicity | KB-3-1 viability, CellTiter-Glo ATP luminescence, 72 h | hit rate 1.4% among 400,000 | Potency, µM (doses to about 46.1 µM), hits mostly cytotoxic | AID 1347075; note: % is set by controls: 0 for no effect and ±100 for the full control effect; nearly all actives have a fitted effect of over 60% in size
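Parental KB-3-1 viability, qHTS format: 72 h compound exposure, 37 °C; CellTiter-Glo; media-only wells and DMSO plates as controls; concentration-effect fits on corrected data.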
SW480 rerep: inducers of DNA re-replication in SW480 colon cancer cells; AID 624297; hit rate 1.8% among 340,000; SW480 DNA re-replication, Hoechst DNA content imaging, 48 h; Potency, µM (series often up to 46.1 µM), for inactives: at the highest dose re-replication activation, hits mostly activators; note: % of control where 0% means no effect; nearly all actives have a fitted effect of over 55% in size
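Treated cells incubate 48 hr (37 C, 5% CO2), are stained 40 min with Hoechst, and nuclear fluorescence is enumerated; a rise in nuclei with high DNA signal marks re-replication.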
MCF10A rerep: induces DNA re-replication in MCF 10a normal breast cells; Potency, µM (top dose mostly 46.1 µM), for inactives: top-dose activity, positive = re-replication, most hits filed as activators; hit rate 2.9% among 350,000; MCF 10A DNA re-replication, Hoechst nuclear intensity, 48 h; AID 624296; note: % of control where 0% means no effect; nearly all actives have a fitted effect of over 50% in size
ELG1 DNA repair: inhibitors of ELG1-dependent DNA repair in HEK293T cells. AID 504467. Potency, µM (titrated, usually from 46.1 µM), inactives show at the top dose activity change, negative = inhibition, hits mostly inhibitors. hit rate 2.3% among 330,000. HEK293T ELG1-luciferase reporter, luminescence, 16 h; DNA damage induced by 5-fluorouridine; note: % is set by controls: 0 for no effect and ±100 for the full control effect; nearly all actives have a fitted effect of over 55% in size
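In this reporter screen, reduction of luminescence relative to DMSO vehicle indicated activity. Compounds and 5-fluorouridine were added together to 2,000 cells per well, incubated for 16 hr at 37 °C, then developed with ONE-Glo.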
KB-V1 cytotox: KB-V1 MDR subline cytotoxicity; Potency, µM (highest dose often 46.1 µM), hits mostly cytotoxic; hit rate 3.4% among 400,000; AID 1347076; KB-V1 MDR cells viability, CellTiter-Glo, 72 h; note: % is set by controls: 0 for no effect and ±100 for the full control effect; nearly all actives have a fitted effect of over 60% in size
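KB-V1 MDR subline cells in DMEM (phenol-red free, 10% FBS) exposed to compounds in qHTS concentration series for 72 h at 37 degrees C. Viability read by CellTiter-Glo luminescence; concentration-effect curves fitted after normalization and correction.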
Starred values were filed as active, the others as inactive; i = inactive; ? = inconclusive; . = not tested or not shown; [ ] = remark or other dose. Rows were chosen to be rich in hits. Some 8.1% of all compounds tested hit in one or more screens of this group. Calls come from the whole dose curve; as a rule, active = well fitted curve in the direction sought with a large enough effect; inconclusive = small, poorly fitted or top-dose-only effect, or another doubt; inactive = no such curve, though single readings can be large; an effect the other way counts as inactive or inconclusive. Potency is the fitted concentration of half-maximal effect.

SMILES	KB-3-1 cytotox	SW480 rerep	MCF10A rerep	ELG1 DNA repair	KB-V1 cytotox
CCOc1ccccc1NC(=O)c1nnn(CC(=O)Nc2ccc3c(c2)OCO3)c1N	?	-21%	6%	8%	?
C=CCNc1nc(Nc2ccc(OC)c(OC)c2)c2sc(-c3ccccc3)cc2n1	2.1µM*	.	.	.	?
CCCn1c(=O)c(C(=O)NNC(=O)c2ccccc2[N+](=O)[O-])c(O)c2ccccc21	.	.	.	-1%	.
Cc1cccc(NC(=O)CSCC(=O)N(C)Cc2c(F)cccc2Cl)c1	i	-1%	?	0%	i
CCCn1cc(S(=O)(=O)c2ccc(Cl)cc2)c(=O)c2cc(OC)ccc21	?	?	?	-12%	7.3µM*
O=C(NC1CCN(Cc2ccc(Cl)cc2)CC1)c1cn(-c2ccccc2)nc1-c1cccnc1	?	6%	21µM*	0%	i
COc1cc(C(=O)NCC2CCCN2S(=O)(=O)c2cccs2)cc(OC)c1OC (stereo unspecified)	i	?	6%	-6%	i
O=P(O)(CCc1ccccn1)CN1CCOCC1	i	0%	?	17%	i
Cc1ccc(C2(C)NC(=O)N(CC(=O)NCc3cccc(Cl)c3)C2=O)cc1 (stereo unspecified)	i	-11%	-22%	8%	i
CN1C(=O)c2cccc3c(S(=O)(=O)NCCc4ccccc4)ccc1c23	i	?	23µM*	3%	i
C=CCn1c(SCC(=O)NCc2ccco2)nc2ccccc2c1=O	i	-102%	1%	-5%	i
COc1ccc([C@H]2CC(=O)C=C(c3c(OC)cccc3OC)C2)cc1	?	18µM*	1.2µM*	-3%	?
COc1ccc(/C=N/NC(=O)c2cccnc2)cc1COc1ccc([N+](=O)[O-])cc1	?	?	?	-7%	?
COC(=O)C1NN=C(C(=O)c2ccc(Cl)cc2)C1c1ccc(OC)cc1 (stereo unspecified)	i	-1%	-25%	?	?
O=C(Nc1ccccc1SC(=O)c1ccccc1)c1ccccc1	i	.	.	.	i
CNc1cc(CSc2ccc(Cl)cc2)nc(C)n1	i	5.2µM*	-17%	?	i
CN(C)c1ccc(N/C(=N\S(=O)(=O)c2cccs2)c2ccccc2)cc1	i	2%	2%	4%	i
CCCn1c(O)c(/C=C2\C=NN=C2c2ccccc2)sc1=S	i	9%	9.2µM*	?	?
C[C@H]1CN([C@@H](C)CO)C(=O)CCCn2nncc2CO[C@H]1CN(C)S(=O)(=O)c1ccccc1	i	.	.	.	i
CN(C)c1ccc(N=Nc2ccccc2C(=O)OCC(=O)NCC2CCCCC2)cc1	i	17%	18%	?	7.3µM*
Cc1nc(Nc2ccc(Cl)cc2)c2nnn(Cc3ccccc3)c2n1	i	11%	23µM*	-1%	?
CCOc1ccc(NC(=O)CC(=O)Nc2ccc(OCC)cc2)cc1	i	-11%	2%	?	i
COCCNc1nc2sc3c(c2c(=O)n1Cc1ccco1)CCCCC3	i	-9%	8.2µM*	?	i
Cc1ccc(C2=C(O)C(=O)C(c3ccc(C)cc3)=C(O)C2=O)cc1	?	17%	?	.	15µM*
Cc1ccc2c(c1)C(=O)C(=O)N2c1ccc(Cl)cc1	i	10%	1%	15%	i
SMILES	KB-3-1 cytotox	SW480 rerep	MCF10A rerep	ELG1 DNA repair	KB-V1 cytotox
O=C(c1cc(-c2cccc3ccccc23)nc2ccccc12)N1CCN(CCO)CC1	i	-10%	?	4.6µM*	i
Cc1nc2ccc(NC(=O)c3nn(CC(C)C)c(=O)c4ccccc34)cc2s1	?	-3%	?	-25%	?
COc1ccc(CSc2nncn2N)cc1[N+](=O)[O-]	i	0%	-4%	11%	i
CCc1nc2oc3ccccc3c(=O)c2c(=O)n1-c1ccc(C)cc1	i	-10%	2%	?	i
CC(C)Cn1c(=O)c(C(=O)Nc2ccncc2)c(O)c2ccccc21	7.3µM*	?	?	.	i
O=C(Cc1cccc2ccccc12)NNC(=O)Nc1cccc(Cl)c1	i	0%	?	1%	i
CCc1ccc(CN(C)C(=O)C2CCC(=O)N(CC3CCCCC3)C2)cc1 (stereo unspecified)	i	-2%	0%	10%	?
O=C(Nc1ccc(N2CCOCC2)cc1)C1CCCCC1	i	-2%[9.22 µM]	24%	.	i
Cc1ccc(Nc2nc(-c3c(C)nc4ccccn34)cs2)cc1	0.021µM*	?	?	?	0.16µM*
O=C1C=C(c2ccc3ccccc3c2)C[C@@H](c2ccc(Cl)cc2)C1	?	0%	28%	0%	?
Cc1ccc(C(=O)NCc2ccc(F)cc2)cc1NC(=O)c1nsc2ccccc12	i	.	.	.	i
CS(=O)(=O)c1ccc(CNC(=O)C2(C(F)(F)F)CC(CCCO)CCCO2)cc1 (stereo unspecified)	5.8µM*	0%[9.22 µM]	-49%	.	?
CCC(C)C(=O)Nc1cc(C(=O)OC)ccc1C(=O)OC (stereo unspecified)	i	28%	1%	11%	i
CCCCS(=O)CC(O)CSc1nc(-c2ccc(OC)cc2)cc(-c2ccccc2)c1C#N (stereo unspecified)	i	.	.	.	i
Cc1ccccc1NC(=O)Cn1nnc(C(=O)NCc2cccs2)c1N	3.3µM*	.	.	.	i
O=C1CCCN1c1ccc(S(=O)(=O)NCCOc2ccccc2)cc1	i	2%[9.22 µM]	-3%	?	i
CN1CCN(CCCNC(=O)c2cnn(-c3ccc(F)cc3)c2-n2cccc2)CC1	i	.	.	.	i
CCOC(=O)c1ccc(NC(=O)CC2C(=O)N(c3ccccc3)C(=O)N2Cc2ccc(C)cc2)cc1 (stereo unspecified)	i	.	.	.	i
Cc1ccc2nc(NC(=O)CN(C)S(=O)(=O)c3ccc(Br)s3)sc2c1	?	?	23µM*	?	?

Screening data deposited in PubChem BioAssay by National Center for Advancing Translational Sciences (NCATS).
